Screening results as filed in PubChem.
PrP 5UTR inh = suppresses PrP 5' UTR mRNA reporter expression; cell-based PrP 5' UTR mRNA reporter, plate reader; inhibition, % (no concentration beside the values); 0.35% of 340,000 active; AID 488862; in the data active = inhibition above about 52%; note: 0 = median of the neutral control wells
RN4220 kill = S. aureus RN4220 growth inhibition; OD600, 16 h; inhibition, % (no concentration beside the values); 0.33% of 330,000 active; AID 1259311; in the data active = inhibition above about 85%;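 note: plate controls were untreated cells for no effect and reference antibiotic for full effect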
Sa ugtP lethal = growth inhibition of S. aureus ugtP deletion strain. S. aureus RN4220 ugtP deletion, OD600 growth, 16 h. growth inhibition, % (test concentration not listed). AID 1259309. 0.54% of 330,000 active; in the data active = growth inhibition above about 68%;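 note: plate controls were untreated wells for no effect and antibiotic for full effect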
PfHsp40 yeast = restores yeast growth despite PfHsp40 toxicity. S. cerevisiae expressing PfHsp40, growth rescue, ATP luminescence. growth rescue, % at 12.5 µM. 0.68% of 340,000 active. AID 504582; in the data active = growth rescue above about 28%, passing the limit was not always enough; inconclusive = no clear call, values can overlap the other calls;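 note: yeast W303a lacking pdr1 and pdr3 grown in galactose medium; growth measured after three days at 30 °C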
TcdB GH inh = inhibitors of Clostridioides difficile toxin B glycohydrolase; P18177; TcdB glycohydrolase enzymatic assay, plate reader; inhibition, % at 9.99 µM; 0.24% of 350,000 active; AID 652162; in the data active = inhibition above about 10%
PrP UTR cherry = prion 5' UTR mRNA inhibition, cherry-pick retest. shares compounds with PrP 5UTR inh. cell-based prion protein 5' UTR reporter, plate reader. inhibition, % at 2.5 µM. 48% of 1,100 active. AID 504592; in the data active = inhibition above about 54%; inconclusive = no clear call, values can overlap the other calls
* = called active by the depositor; ? = inconclusive; / = no result shown; ! = repeats disagree. A selection: hits, their analogues and other compounds. The true share with any hit is near 1.2%.

SMILES	PrP 5UTR inh	RN4220 kill	Sa ugtP lethal	PfHsp40 yeast	TcdB GH inh	PrP UTR cherry
NC(=S)NN=Cc1nccc2ccccc12	79*	1	-11	94*	-13	71*
COc1ccc(CCNC(=O)c2nnn(-c3cc(C)cc(C)c3)c2N)cc1OC	-20	4	12	?	/	/
COc1cc(OC)c(OC)cc1C=Nn1c(COc2ccccc2)n[nH]c1=S	/	1	17	/	/	/
N#Cc1cccc(-c2ccc3c(c2)[C@H]2[C@H](CCN2C(=O)c2ccc4c(c2)OCO4)[C@@H](CO)N3)c1	/	/	/	/	0	/
Cc1ccccc1CSc1nnc([C@@H]2CCCN2)o1	74*	-1	-1	0	1	4
CCC(C)(C)C1CCc2[nH]nc(C(=O)NC3CCCC3)c2C1 (stereo not drawn)	-1	-2	0	0	1	/
CC(C)C[C@H](NC(=O)OC(C)(C)C)C(=O)NN=Cc1ccc2nccnc2c1	/	4	-4	/	/	/
COc1ccc(C(=O)Nc2ccc(C)cn2)c(OC)c1	79*	3	8	-1	/	75*
C[C@H]1CN([C@@H](C)CO)C(=O)c2cccc(NS(=O)(=O)c3ccccc3)c2O[C@@H]1CN(C)C(=O)Nc1ccc(F)cc1	/	/	/	/	2	/
CNc1cc(-n2nc(C)cc2-c2ccccc2)ncn1	-115	-1	6	-1	/	/
CCN(C(=O)COC(=O)c1cccnc1SC)C1CCS(=O)(=O)C1 (stereo not drawn)	-11	-17	-6	0	0	/
CC[C@@H](O)C[C@H]1CCC[C@@]2(C[C@@H]3OC(=O)/C=C/[C@@](C)(O)[C@@H](O)[C@H](C)[C@@H](O)[C@H](OC4CCC(N(C)C)C(C)O4)[C@@H](O)[C@](C)(O)CCCCC/C=C/[C@@H]4CC(C)(C)O[C@@]4(O)C[C@H](O2)[C@H]3C)O1 (stereo partly drawn)	-24	/	/	56*	2	/
CC(C)C#Cc1cnc2c(c1)C(=O)N([C@@H](C)CO)C[C@H](C)[C@H](CN(C)C(=O)Nc1cccc(F)c1)O2	/	/	/	/	1	/
O=C(NN1C(=O)c2ccccc2NC1c1ccc([N+](=O)[O-])o1)c1ccc(Br)cc1 (stereo not drawn)	-28	10	1	12	-2	/
COc1cccc(N2CCN(C(=O)c3ccc(CS(=O)c4ccccc4C)o3)CC2)c1 (stereo not drawn)	56*	/	/	3	2	83*
O=C(NN=Cc1ccc(F)cc1)c1ccccc1NS(=O)(=O)c1cccs1	-16	3	2	-2	3	/
COC12C(COC(N)=O)C3=C(C(=O)C(C)=C(N)C3=O)N1CC1C2N1C (stereo not drawn)	49	100*	100*	0	2	/
COc1ccc(OC)c(-c2nnc3n2N=C(c2ccc(OC)c(OCC4CC4)c2)CS3)c1	67*	13	-7	1	/	93*
Nc1nc(-c2nonc2N)no1	71*	2	11	-1	1	-20
CN1C(=O)c2cc(NC(=O)c3cccc(C(F)(F)F)c3)ccc2OC[C@@H]2O[C@@H](CC(=O)O)CC[C@@H]21	/	/	/	/	-3	/
Cn1cc(/C=N/n2cnc3scc(-c4ccc(Cl)cc4)c3c2=O)c2ccccc21	57*	/	/	1	/	91*
CCOC(=O)C1(Cc2cccc(Cl)c2)CCCN(C(=O)c2ccco2)C1 (stereo not drawn)	-28	7	4	1	0	/
COc1ccccc1/C=N/n1cnnc1	-12	/	/	-1	/	/
COc1ccc(-n2c(Cc3cc(=O)[nH]c(=O)[nH]3)nnc2SCC(=O)NC2CCCC2)cc1	61*	-4	-3	5	2	-6
CC(=O)N(/N=C1\Sc2ccccc2C1=O)c1ccc(C)cc1C	58*	/	/	-1	/	56*
SMILES	PrP 5UTR inh	RN4220 kill	Sa ugtP lethal	PfHsp40 yeast	TcdB GH inh	PrP UTR cherry
C[C@H](CO)N1C[C@H](C)[C@@H](CN(C)S(C)(=O)=O)Oc2cc(C#CCN(C)C)ccc2S1(=O)=O	/	/	/	/	-1	/
COC1=C(C)C(=O)C2=C(C1=O)C(CO)N1C(C#N)C3CC4C(C1C2N1CCOC41)N3C (stereo not drawn)	76*	/	/	-1	-11	92*
CCn1cc(C(=O)O)c(=O)c2cc(F)c(N3CCN(C(=S)NC(=O)c4cccc(C)c4)CC3)cc21	-21	43	39	-1	0	/
O=C(NC1CC1)c1ccc(-c2nc3ccccc3s2)s1	66*	-2	1	0	/	?
Nc1ncnc2c1ccn2[C@@H]1O[C@H](CO)[C@@H](O)[C@H]1O	81*	3	12	1	1	88*
CCN(CC)c1ccc2c(cc1=O)[C@@H](NC)CCc1cc(OC)c(OC)c(OC)c1-2	80*	/	/	-2	-11	82*
CC(=O)Nc1cc2ccccc2oc1=O	-9	0	7	-1	0	/
O=C(CCNS(=O)(=O)c1ccc(Br)cc1)N1CCN(c2ccccc2O)CC1	-12	2	-1	3	1	/
O=C(/C=C/c1ccccc1)Nc1cccnc1Cl	-59	0	7	0	16*	/
COc1ccc(-n2ncc3c(N4CCCCC4)ncnc32)cc1	86*	11	-4	-2	/	79*
CN(C)C(=O)c1cc(C(=O)c2c(F)cccc2F)c[nH]1	68*	-2	1	-1	4	-14
N#Cc1c(=O)c2nc(NCc3ccccc3)ncc2n2ccccc12	-18	0	-2	0	/	/
Cc1ccc(O)c(Nc2nc(-c3ccccc3)nc3ccccc23)c1	-9	-14	-1	0	2	/
[O-][N+](=Cc1ccccc1)c1ccccc1	/	-5	1	/	/	/
COCCn1c(C)cc(C2=NNC(=NC3CC3)SC2)c1C	92*	8	3	0	-2	94*
S=C(Nc1ccc(Oc2ccccc2)cc1)NC1CCCCCC1	-6	2	-11	?	/	/
CCCCNC(=O)C1c2cc(OC)c(OC)cc2C(=O)N(C)C1c1cccs1 (stereo not drawn)	81*	5	-1	-1	1	-15
CCOc1ccc(OCc2cccc(C(=O)O)c2)cc1	93*	4	23	-2	-1	95*
Cc1ccc(S(=O)(=O)NN2C(=O)/C(=C\c3ccc(Cl)cc3)SC2=S)cc1	-22	83	76	-1	2	/
Cc1ccc(C(=O)Nc2cnc3ccccc3c2)cc1	89*	1	-5	-1	/	87*
Cc1nc(COC(=O)c2ccc(S(=O)(=O)N3CCCC3)cc2)cs1	89*	6	-6	-1	/	-12
Cc1ccc(C(=O)O/N=C(\N)c2ccccn2)c(C)c1	95*	/	/	-1	3	97*
C[C@H](CO)N1C[C@H](C)[C@H](CN(C)Cc2cccc(F)c2)Oc2cc(-c3cccc(C#N)c3)ccc2S1(=O)=O	/	/	/	/	-2	/
